# From PubChem BioAssay AID1851 (National Center for Advancing Translational Sciences (NCATS), 2009)
# In all, about 16,000 compounds went through this assay and about 5,700 (36%) were called active. About 24% were inconclusive and are not listed. The call rests on the fitted dose curve; in most records, active means well fitted curve in the direction sought with a large enough effect; inconclusive means small, poorly fitted or top-dose-only effect, or effect the other way; inactive means no such curve, though single readings can be large or run the other way. The list shows a part of the results.
# Target: Cytochrome P450 1A2 (Homo sapiens) (UniProt P05177)
# Experiment: Cytochrome panel assay with activity outcomes
# Conditions: recombinant CYP, pro-luciferin dealkylation, luminescence, p450-cyp1a2; series mostly up to 57.1 µM; activity, negative = inhibition: at the top concentration
# On the % scale 0 is the no-effect control and ±100 the full control effect.
# Chain of Cytochrome P450 1A2 (Homo sapiens) (P05177 whole entry, looked up): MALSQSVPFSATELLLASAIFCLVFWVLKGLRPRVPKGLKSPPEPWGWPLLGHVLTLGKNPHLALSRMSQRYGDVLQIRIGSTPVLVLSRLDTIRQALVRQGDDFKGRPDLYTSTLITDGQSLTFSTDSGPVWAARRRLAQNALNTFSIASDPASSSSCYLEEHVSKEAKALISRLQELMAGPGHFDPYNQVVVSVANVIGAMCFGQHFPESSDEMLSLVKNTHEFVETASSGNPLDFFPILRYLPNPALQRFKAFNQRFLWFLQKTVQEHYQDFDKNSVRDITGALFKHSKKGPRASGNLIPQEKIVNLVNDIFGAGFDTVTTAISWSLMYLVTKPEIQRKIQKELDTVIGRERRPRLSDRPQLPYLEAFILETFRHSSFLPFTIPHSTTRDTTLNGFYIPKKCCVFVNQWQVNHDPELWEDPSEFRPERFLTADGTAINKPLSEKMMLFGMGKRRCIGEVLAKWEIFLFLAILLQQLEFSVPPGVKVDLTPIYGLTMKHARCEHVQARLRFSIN
SMILES,AC50,"activity, negative = inhibition"
Cc1ccc(S(=O)(=O)Oc2ccc(/C=C(/NC(=O)c3ccccc3)C(=O)Nc3ccccc3)cc2)cc1,,2.92% (inactive)
COc1cc(C2C(C#N)=C(N)N(Nc3ccccc3)C3=C2C(=O)CC(C)(C)C3)ccc1OCc1cccc(F)c1 (configuration not stated),inactive,
O=C(Nc1nnc(C2CC2)s1)C1Cc2ccccc2CN1S(=O)(=O)c1ccccc1F (configuration not stated),12.6 µM (active),
NC(=S)Nc1cc2ccccc2c2ccccc12,0.0708 µM (active),
CCOc1ccc(C(=O)Cc2cc(OC)c(OC)cc2[N+](=O)[O-])cc1,,-12.4% (inactive)
CO[C@@H]1COC(=O)CC=C[C@@H](C)[C@@H]2C=C[C@H](O)[C@@H](COC(=O)C/C=C\[C@H]1C)O2,,-1.42% [at 11.4 µM] (inactive)
O=C(NCC1CCCO1)c1ccc2c(=O)n(Cc3ccco3)c(SCC(=O)N3CCCC3)nc2c1 (configuration not stated),,-4.77% (inactive)
COC(=O)c1cc(NC(=O)/C=C/c2ccc3c(c2)OCO3)cc(C(=O)OC)c1,12.6 µM (active),
O=C(COc1ccc(Cl)cc1)N1CCN(Cc2ccc3c(c2)OCO3)CC1,5.01 µM (active),
CCC1=NN(C(=O)CCc2ccccc2)C(O)(C(F)(F)F)C1 (configuration not stated),11.2 µM (active),
CC1(C)CC(NCc2ccc3c(c2)OCO3)CCO1 (configuration not stated),,-15.5% (inactive)
COC(=O)c1c(C)[nH]c(O)c1C=Nc1ccc(C(C)C)cc1,5.62 µM (active),
N#CC1(Nc2ccc(-c3ccc(NC4(C#N)CCCC4)cc3)cc2)CCCC1,3.16 µM (active),
C=C(C)C1CC=C(C)/C(=N/NC(=O)c2ccc(NC(=O)c3cccc(C)c3)cc2)C1 (configuration not stated),,-8.69% (inactive)
Cc1ccccc1S(=O)(=O)O[C@@H]1NS(=O)(=O)c2ccccc21,,13.5% [at 2.29 µM] (inactive)
Cc1ccc(NC(=O)Nc2nc(-c3ccc(C)s3)cs2)cc1,1.58 µM (active),
Cc1ccc2c(C)nc(Nc3nc(CSc4nc5ccccc5[nH]4)cc(=O)[nH]3)nc2c1,11.2 µM (active),
CCCCC1(C)Nc2ccccc2-c2nc3ccccc3n21 (configuration not stated),14.1 µM (active),
CCCn1nnc(NC(=O)c2ccc(-c3cccc(Cl)c3)o2)n1,1.58 µM (active),
COc1ccc(NC(=O)N2CC3(CCN(C(=O)c4ccncc4)CC3)C2)cc1,,-1.73% (inactive)
C[C@](O)(c1ccccc1)c1nccc2ccccc12,,-17.4% [at 11.4 µM] (inactive)
COc1c(N2CCN(C(=S)Nc3ccc(F)cc3)C(C)C2)c(F)cc2c(=O)c(C(=O)O)cn(C3CC3)c12 (configuration not stated),,-10.8% (inactive)
CNC(C)c1cc(OC)ccc1OC (configuration not stated),,-6.45% (inactive)
COCc1nnc(NC(=O)c2ccc(S(=O)(=O)N3CCCCCC3)cc2)o1,,-9.54% (inactive)

SMILES,AC50,"activity, negative = inhibition"
O=C(COc1ccccc1)Nc1ccc(-c2nnc(-c3ccco3)o2)cc1,inactive,
CC(=O)NCCC(=O)Nc1sc2c(c1-c1nc3ccccc3[nH]1)CCCC2,7.08 µM (active),
Cc1cc(C)nc(NC(=O)CCCC(=O)O)c1,,-5.89% (inactive)
Nc1nnc(C(c2ccccc2)c2ccccc2)s1,,-5.01% (inactive)
Cc1cc(SCC(=O)c2cccs2)nc2c(C)cccc12,0.891 µM (active),
CC(C)[C@H]1C(=O)C(C(N)=O)=C(O)[C@]2(O)C(=O)C3=C(O)c4c(O)ccc(N(C)C)c4C[C@H]3C[C@@H]12,,-1.01% (inactive)
CC12CS(=O)(=O)CC1SC(=S)N2c1ccccn1 (configuration not stated),,-6.29% (inactive)
Cc1cc(Cl)ccc1OCC(=O)Nc1nc(N)nc(N)n1,,2.06% [at 2.29 µM] (inactive)
COc1ccc(C(C(=O)NCc2ccccc2)N(Cc2cccs2)C(=O)c2cnccn2)cc1 (configuration not stated),,7.23% (inactive)
CC1Cc2ccccc2N1C(=O)Cn1c(=O)cc(O)c2ccccc21 (configuration not stated),14.1 µM (active),
CCc1c(C(=O)NCc2ccc3c(c2)OCO3)[nH]c(C)c1C(C)=O,3.16 µM (active),
O=c1cnc2cnc(N3CCNCC3)nc2n1Cc1ccc(F)cc1,15.8 µM (active),
CCCCCC/C(C)=C1/SC(=S)NC1=O,2.51 µM (active),
CCC(=O)Nc1cc2c(cc1C(=O)c1ccccc1)OCCO2,25.1 µM (active),
CN(C)C(=O)c1ccc(-c2nccc(-n3ccnc3)n2)cc1,15.8 µM (active),
CC1CC(=O)c2cnc(N)nc2C1 (configuration not stated),,-10.4% (inactive)
O=C(c1ccncc1)N1CCC2(CC1)CN(c1ccc(-c3ccccc3)cc1)C2,,-10.2% (inactive)
COc1cccc(NC(=S)N(CCc2nc3cc(C)c(C)cc3[nH]2)Cc2cccnc2)c1,14.1 µM (active),
Clc1ccc(SCc2cc(-c3ccccc3)no2)cc1,6.31 µM (active),
CC(C)NC[C@@H](O)c1ccc(O)c2ncccc12,,-12.1% [at 2.29 µM] (inactive)
COc1cccc(Cn2c(=O)c(-c3cc(F)cc(F)c3)nc3cnc(N4CCNCC4)nc32)c1,,-17.6% (inactive)
COc1ccc(Oc2c(Cl)cnn(-c3ccccc3)c2=O)cc1,7.08 µM (active),
CCc1ccccc1OC[C@@H](O)CN[C@H]1CCCc2ccccc21,12.6 µM (active),
